The list is not random: actives were taken first. Their share in the collection is about 12%.
HP1b chromo inh: HTS for Inhibitors of HP1-beta Chromodomain Interactions with Methylated Histone Tails; AlphaScreen HP1-beta / biotin-H3K9me3 peptide binding; 390,000 compounds, 0.56% hits; Potency, µM (highest dose often 114 µM), for the others: top-dose activity change, negative = inhibition, actives largely listed as inhibitors; AID 540317, 2011; further: nearly all actives have a fitted effect of over 70% in size
Target sequence (P83916 whole entry, looked up): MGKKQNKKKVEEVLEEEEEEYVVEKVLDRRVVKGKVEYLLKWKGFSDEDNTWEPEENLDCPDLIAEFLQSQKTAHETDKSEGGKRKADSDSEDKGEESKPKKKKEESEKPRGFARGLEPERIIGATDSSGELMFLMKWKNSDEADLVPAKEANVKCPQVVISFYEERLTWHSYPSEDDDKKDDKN
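AlphaScreen: HP1-beta (50 nM) preformed 30 min with biotin-H3(1-18)K9me3 peptide (50 nM) in PBS pH 7.4, 0.01% Tween-20. Compound added for 30 min at RT, then streptavidin donor/nickel chelate acceptor beads (10 ug/mL) for 30 min.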
G9a inh: qHTS Assay for Inhibitors of Histone Lysine Methyltransferase G9a. Potency, µM (doses to about 102 µM), for the others: top-dose activity, negative = inhibition, actives largely listed as inhibitors. 350,000 compounds, 8.8% hits. Histone-lysine N-methyltransferase EHMT2 (Homo sapiens), Q96KQ7. G9a H3K9 monomethylation, AlphaScreen, 2 h. AID 504332, 2011; further: on the % scale 0 is the no-effect control and ±100 the full control effect; nearly all actives have a fitted effect of over 75% in size
Target sequence (Q96KQ7 913-1193 limits assumed): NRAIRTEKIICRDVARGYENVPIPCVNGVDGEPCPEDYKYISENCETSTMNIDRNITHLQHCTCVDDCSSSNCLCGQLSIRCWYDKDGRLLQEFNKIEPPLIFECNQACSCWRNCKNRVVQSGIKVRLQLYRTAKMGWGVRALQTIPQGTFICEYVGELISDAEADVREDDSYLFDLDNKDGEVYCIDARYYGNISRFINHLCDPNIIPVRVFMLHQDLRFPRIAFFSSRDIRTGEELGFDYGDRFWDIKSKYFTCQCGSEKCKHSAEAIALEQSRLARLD
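Quantitative HTS format: methyltransferase activity on a biotin-tagged H3K9 peptide is measured by AlphaScreen, using a rabbit anti-monomethyl-H3K9 antibody with streptavidin donor and anti-IgG acceptor beads. Final levels are 20 nM enzyme, 500 nM peptide, 20 uM SAM; 2 h RT.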
Sfp PPTase inh: qHTS Assay for Inhibitors of Bacillus subtilis Sfp phosphopantetheinyl transferase (PPTase); Potency, µM, for the others: largest response in the series, negative = inhibition, hits mostly inhibitors; 4'-phosphopantetheinyl transferase ffp (Bacillus subtilis), Q9F4F7; 310,000 compounds, 3.5% hits; Biochemical Sfp PPTase activity, qHTS; AID 1490, 2009;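 further: the enzyme is Sfp with the accession as filed and its product quenches rhodamine fluorescence; 0% = enzyme reaction without inhibitor and -100% = no enzyme wells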
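Compounds were incubated with enzyme (final 15 nM) for 15 min at room temperature before substrate addition started the reaction. Fluorescence at 525 nm excitation, 598 nm emission was recorded immediately and after 30 minutes.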
BAZ2B block: qHTS Assay for Inhibitors of BAZ2B; 360,000 compounds, 4.4% hits; AlphaScreen BAZ2B-H3K14Ac peptide displacement; Potency, µM (titrated, usually from 114 µM), without a hit: at the highest dose activity change, negative = inhibition, usual class: inhibitors; further: on the % scale 0 is the no-effect control and ±100 the full control effect; nearly all actives have a fitted effect of over 60% in size
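AlphaScreen displacement of biotin-H3(5-23)K14Ac peptide (50 nM final) from BAZ2B (50 nM final) in PBS pH 7.4, 0.01% Tween-20; complex preformed 30 min RT, then compounds (top 110 uM) 30 min RT, beads 20 min dark.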
JMJD2A Tudor inh: qHTS Assay for Inhibitors of JMJD2A-Tudor Domain; Lysine-specific demethylase 4A (Homo sapiens), O75164; AlphaScreen JMJD2A-Tudor / H3K4me3 peptide binding; Potency, µM (highest dose often 114 µM), without a hit: at the top dose activity change, negative = inhibition, most hits filed as inhibitors; 390,000 compounds, 4.4% hits; AID 504339, 2011; further: on the % scale 0 is the no-effect control and ±100 the full control effect; nearly all actives have a fitted effect of over 50% in size
TDP1 block: qHTS Assay for Inhibitors of Tyrosyl-DNA Phosphodiesterase (TDP1); Tyrosyl-DNA phosphodiesterase 1 (Homo sapiens), Q9NUW8; recombinant TDP1, AlphaScreen DNA substrate cleavage; 350,000 compounds, 0.28% hits; AID 485290, 2010; Potency, µM (top dose mostly 130 µM), for inactives: at the top dose activity change, negative = inhibition, hits mostly inhibitors; further: on the % scale 0 is the no-effect control and ±100 the full control effect; nearly all actives have a fitted effect of over 40% in size
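Recombinant E. coli-expressed Tdp1 (1 nM) preincubated with compound 15 min at RT, then 5'-biotin/3'-phosphotyrosine-FITC DNA substrate (15 nM) added for 5 min. AlphaScreen beads (10 ug/ml) added, 10 min RT; tyrosine-FITC cleavage read as signal loss.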
* hit, by the source's call; ? = inconclusive; . = no result given; [ ] = dose if it differs, or a comment. The call rests on the fitted dose curve; in most records, active means well fitted curve in the direction sought with a large enough effect; inconclusive means small, poorly fitted or top-dose-only effect, or another doubt; inactive means no such curve, though single readings can be large; an effect the other way counts as inactive or inconclusive. Potency means the concentration at half of the fitted maximal effect.

SMILES	HP1b chromo inh	G9a inh	Sfp PPTase inh	BAZ2B block	JMJD2A Tudor inh	TDP1 block
COc1cc2c3c(c1)-c1c(sn(-c4cc(OC)ccc4OC)c1=S)C(C)(C)N3C(=O)C2=O	19%	?	-10%	7.1µM*	4%	10%
O=c1[nH]c(-c2ccccc2)c(-c2ccccc2)nc1[N+](=O)[O-]	3%	50µM*	-21%	0%	-14%	.
O=C(/C(Cl)=C/Nc1ccc(Br)cn1)C(F)(F)F	28%	-40%	-3%	-7%	-7%	6%
COc1ccc(Cn2c(SCc3cc(C)ccc3C)nc3cc(OC)c(OC)cc3c2=N)cc1	-19%	?	3.2µM*	?	?	0%
CC(NC(=O)COC(=O)CN1C(=O)C2CCCCC2C1=O)c1ccccc1 (centres undefined)	28%	.	.	.	10%	0%
CCc1ccccc1NCC(=O)Nc1ccccc1C(=O)OC	33%	8%	3%	2%	1%	5%
O=C(NCc1ccc2[nH]c3c(c2c1)CCCC3)c1ccc(S(=O)(=O)N2CCCC2)cc1	7%	45µM*	7%	-37%	-27%	8%
Cc1ccc(NC(=O)C2CCN(c3nn4c(=O)cc(C)nc4s3)CC2)cc1	45%	20%[59 µM]	.	1%	-1%	-3%
Cc1cccc(OCCCCCN2CCOCC2)c1	22%	18%[59 µM]	21%	-2%	1%	.
Cc1noc(C)c1C(=O)N1CCC[C@@]2(CCN(c3ncccn3)C2)C1	.	-11%[12.7 µM]	11%	.	.	.
CCOc1ccccc1NC(=O)C(CC(C)C)NS(=O)(=O)c1ccc2c(c1)oc(=O)n2C (centres undefined)	22%	0%[59 µM]	.	-27%	-14%	2%
CCCCN(CCCC)C(=O)c1sc2nc(N3CCOCC3)c3c(c2c1N)CCCC3	21%	45µM*	11µM*	7%	-26%	3%
CCOc1ccc(C2C=C(c3ccccc3)Nc3nnnn32)cc1 (centres undefined)	65%	50µM*	-28%	7%	-7%	2%
CC(C)CC(=O)Nc1nc(=S)ss1	?	1.6µM*	16µM*	-36%	?	0%
COc1ccc(CN(CC(O)COc2cccc3[nH]cc(C)c23)C(C)(C)C)cc1 (centres undefined)	?	?	6%	?	50µM*	.
Cc1ccc(Cn2ncc3c(NN)ncnc32)cc1	27%	?	-26%	50µM*	?	.
C=CCSC1=C(C#N)C(c2ccccc2)CC(=O)N1 (centres undefined)	25%	50µM*	-29%	6%	-24%	5%
CCOC(=O)c1ccc(Nc2ccc(-c3ccc(OC)c(OC)c3)nn2)cc1	2%	?	20%	.	63µM*	0%
Cc1cc(/C=C2/NC(=O)NC2=O)c(C)n1-c1ccc(N2CCOCC2)cc1	?	45µM*	-1%	?	?	3%
CCCCC(=O)Nc1ccc(C(=O)NNC(=O)c2cccs2)cc1	9%	24%[59 µM]	35%	6%	-8%	-2%
CCc1ccc(S(=O)(=O)/N=C2\C=C(Nc3ccc(C(=O)O)cc3)C(=O)c3ccccc32)cc1	?	8.9µM*	-22%	7.9µM*	28µM*	5%[0.0935 µM]
CCN(CC)c1ccc(/C=C/c2cccc[n+]2C)c(OC)c1	-18%	35µM*	-1%	50µM*	18µM*	.
CCOC(=O)C[C@H]1c2cc(F)ccc2S(=O)(=O)N1C1CCCCC1	41%	.	.	.	-17%	.
CCN(CC)CCN(C(=O)CN1C(=O)CCC1=O)c1nc2cc3c(cc2s1)OCO3	42%	?	1%	.	-11%	3%
C/C=C/C(=O)OCC(=O)Nc1ccc(OC)c(OC)c1	30%	-28%	1%	50µM*	9%	3%
SMILES	HP1b chromo inh	G9a inh	Sfp PPTase inh	BAZ2B block	JMJD2A Tudor inh	TDP1 block
CC(C)Cn1c(-c2ccco2)nc2c(c(=O)c3ccccc3n2C)c1=O	.	?	-72%	-34%	.	-1%
CC(=O)Nc1ccc(NC(=S)Nc2ccc(Br)cc2)cc1	-17%	6%	-1%	-13%	-27%	4%
c1ccc2[nH]c(SCc3cn4cccnc4n3)nc2c1	27%	14µM*	-13%	-7%	4%	8%
CCOc1ccc(OCC(=O)Nc2nccs2)cc1	35%	35µM*	7%	?	-16%	0%
COc1ccc(CC2C(=O)NC(C)C(=O)N(C)C3Cc4ccc(cc4)Oc4cc(ccc4O)CC(C(=O)NC(C)C(=O)NC(C)C(=O)N2C)N(C)C3=O)cc1 (centres undefined)	15%	.	.	.	-17%	.
CC(=O)c1cccc(NC(=S)NCc2ccco2)c1	12%	-5%	20%	-31%	-17%	1%
CO/N=C(\C)CCN1CCCc2nc(C)c(C)cc21	.	.	10%	.	.	-2%[21 µM]
Cc1ccc(S(=O)(=O)NCC(c2ccc(N(C)C)cc2)N2CCOCC2)cc1 (centres undefined)	-23%	?	.	-35%	?	9%
COC(=O)C1=C(C)N(Cc2ccc(C)cc2)C(=O)/C1=C\c1ccc(O)c(OC)c1	22µM*	19%[2.33 µM]	50µM*	50µM*	25µM*	11%
COc1cc(CN2CCNC(=O)C2CC(=O)NCc2csc(C(C)C)n2)cc(OC)c1 (centres undefined)	38%	.	-17%	-22%	-7%	6%
Cc1cnc(CNc2cc(-c3ccoc3)ncn2)cn1	.	.	28µM*	.	.	-13%
Cc1ccn2cc(-c3ccc(O)c(O)c3)nc2c1	?	8.9µM*	50µM*	71µM*	40µM*	.
COc1ccc(CC(=O)NCCCSc2ccccc2)cc1OC	24%	41%	1%	5%	-19%	7%

Source: PubChem
